Compounds with a hit are over-represented: about 2.9% of the library has one in this group of screens.
H9c2 protect: modulators protecting cardiomyocytes from myocardial damage; H9c2 cardiomyocytes, H2O2 injury protection, ATPLite, 2 h; protection from H2O2 cell death, % at 20 µM; 360,000 tested, 0.63% active;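 active = compounds giving at least 50% protection of heart cells from peroxide-induced death in the single-dose screen, raw or plate-pattern-corrected value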
NadD block: NadD (S. aureus) enzyme inhibition; 360,000 tested, 0.78% active; purified NadD enzyme, colorimetric absorbance read-out; inhibition, % at 20 µM; AID 602399; in the data active = inhibition above about 26%
APOBEC3G inh: inhibitors of human APOBEC3G DNA deaminase | Q9HC16 | recombinant A3G, ssDNA deamination FAM/TAMRA fluorescence | inhibition, % at 20 µM | 330,000 tested, 0.28% active;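 active = inhibition of at least 40% at 20 µM, with no more than 30% in the related APOBEC3A deaminase screen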
Target sequence (Q9HC16 whole entry, looked up): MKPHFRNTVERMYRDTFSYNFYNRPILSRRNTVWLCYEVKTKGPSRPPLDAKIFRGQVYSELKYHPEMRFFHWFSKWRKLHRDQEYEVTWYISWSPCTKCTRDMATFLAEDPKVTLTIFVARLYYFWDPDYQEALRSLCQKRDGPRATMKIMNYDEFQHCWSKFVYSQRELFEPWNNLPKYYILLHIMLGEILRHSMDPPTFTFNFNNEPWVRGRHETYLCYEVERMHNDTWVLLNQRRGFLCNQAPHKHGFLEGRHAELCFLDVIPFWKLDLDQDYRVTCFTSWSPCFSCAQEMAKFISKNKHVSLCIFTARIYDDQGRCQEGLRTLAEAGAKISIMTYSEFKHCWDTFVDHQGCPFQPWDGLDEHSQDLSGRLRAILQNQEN
APOBEC3A inh: human APOBEC3A DNA deaminase inhibition | recombinant A3A, FAM/TAMRA ssDNA deamination fluorescence | inhibition, % at 20 µM | 330,000 tested, 0.41% active | AID 493011;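 active = at least 40% inhibition at 20 µM here, with at most 30% in a related deaminase screen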
Target sequence (P31941 whole entry, looked up): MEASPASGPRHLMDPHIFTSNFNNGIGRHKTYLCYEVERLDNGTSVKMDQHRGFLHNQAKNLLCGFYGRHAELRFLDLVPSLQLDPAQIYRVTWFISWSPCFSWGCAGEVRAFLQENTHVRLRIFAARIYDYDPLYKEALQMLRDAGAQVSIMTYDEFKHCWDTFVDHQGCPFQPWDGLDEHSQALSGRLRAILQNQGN
TAG inh: triacylglycerol accumulation inhibition | H9c2 cells, Nile Red lipid (TAG) fluorescence; cells loaded with 200 µM oleic acid | inhibition, % at 12.5 µM | 230,000 tested, 0.66% active;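 active = pattern-corrected inhibition of lipid staining of at least 50% with the nuclear-stain viability signal not falling by more than 50%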
PfG6PD inh: PfG6PD (Plasmodium falciparum) enzyme inhibition | PfGluPho enzyme, NADPH resazurin-diaphorase fluorescence | inhibition, % at 20 µM | 350,000 tested, 0.78% active;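 active = inhibition reaching at least a set limit at 20 µM in the primary screen, cut at about 59% in these data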
APOBEC3A confirm: APOBEC3A (human) deaminase inhibition, confirmed; 1,400 tested, 63% active; shares compounds with APOBEC3A inh; recombinant A3A, ssDNA deaminase UDG fluorescence assay; inhibition, % at 20 µM;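 active = inhibition reaching a set limit, 80% of the first screen's cutoff, at 20 µM in any replicate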
UDG ctr A3A: inhibits UDG, flagging false APOBEC3A inhibitors; inhibition, % at 20 µM; shares compounds with APOBEC3A inh; AID 504714; UDG counterscreen, FAM/TAMRA uracil oligo fluorescence; 1,000 tested, under 10 active; call rule not given here
Of the large screens only hits and unclear results are named; the others gave an inactive call (follow-up assays come after a bar, where shown); ! = not confirmed by another sample.

CC(=NNC(=S)SCc1ccccc1)c1ccccn1	none (no result: APOBEC3G inh, APOBEC3A inh)
CC1(C)Oc2ccc3ccc(=O)oc3c2C(/C=N/O)=C1Cl	APOBEC3A inh 67 (no result: TAG inh) | APOBEC3A confirm 54 | UDG ctr A3A inactive
CCC(=O)Nc1ccc(-c2nnc(SCC(=O)Nc3nccs3)n2C)cc1	APOBEC3A inh 53 (no result: TAG inh) | APOBEC3A confirm inactive
COCCNC(=O)C1CCCN(C(=O)c2ccc3sccc3c2)CC1 (stereo not drawn)	none (no result: APOBEC3G inh, APOBEC3A inh, PfG6PD inh)
Cc1ccc(S(=O)(=O)NCCn2nc(C)cc2C)cc1	none (no result: TAG inh)
O=C1NC[C@@H](CCCCN2C[C@H](Cc3ccc(O)cc3)N(CCc3ccccc3)C(=O)C2=O)N(CCC2CCCCC2)C1=O	none (no result: H9c2 protect, APOBEC3G inh, APOBEC3A inh, TAG inh, PfG6PD inh)
C[n+]1cccc(C(=O)Nc2ccccc2)c1	APOBEC3A inh 70 (no result: TAG inh) | APOBEC3A confirm 57 | UDG ctr A3A inactive
O=C1c2ccccc2C(=O)N1CCSc1ncn[nH]1	none
CC(C)C(=O)Nc1ccc(C(=O)Nc2ccc(Br)cc2F)cc1	none
CCOC(=O)C1(CCOC)CCN(C/C=C/c2ccccc2OC)CC1	none (no result: APOBEC3G inh, APOBEC3A inh)
COc1ccc(C(CC(=O)N2CCCC2)c2c(OC)cc(OC)c3c(-c4ccccc4)cc(=O)oc23)cc1 (stereo not drawn)	APOBEC3A inh 75 | APOBEC3A confirm 76 | UDG ctr A3A inactive
NCCCC(=O)N1c2ccccc2Sc2ccc(Cl)cc21	none (no result: TAG inh)
NS(=O)(=O)c1cc(C(=O)OCC(=O)Nc2ccc3[nH]c(=O)[nH]c3c2)ccc1Cl	APOBEC3A inh 50 | APOBEC3A confirm 44 | UDG ctr A3A inactive
CCOC(=O)c1c(NC(=O)/C=C/c2ccc(C)o2)sc(C)c1C	none (no result: TAG inh)
CN1CCN(c2nc(-c3cccnc3)nc3ccccc23)CC1	none (no result: TAG inh)
CC12CCC(C[N+](C)(C)C1)C2(C)C (stereo not drawn)	APOBEC3A inh 65 | APOBEC3A confirm 69 | UDG ctr A3A inactive
O=C1N=C(N2CCCC2C(=O)O)S/C1=C\c1ccco1 (stereo not drawn)	APOBEC3A inh 43.7 (no result: TAG inh) | APOBEC3A confirm 19.2 | UDG ctr A3A inactive
O=C1CCCC(=O)N1c1ccc(F)cc1	none (no result: TAG inh)
Nc1ncnc2c1ncn2[C@@H]1O[C@H](CNCc2ccccc2)[C@@H](O)[C@H]1O	none
O=S(=O)(Nc1nc(-c2ccccc2)cs1)c1cc(Cl)ccc1Cl	none (no result: TAG inh)
CCCC[C@@H]1CNCCN1CCc1cc(C(F)(F)F)cc(C(F)(F)F)c1	none
Cc1ccc(-n2nc3c(=O)n(CCCC(=O)NCc4ccco4)nc(C)c3c2C)cc1	none (no result: TAG inh)
C[N+]1(CCCCCCC(=O)/C=N/O)CCCCCC1	APOBEC3A inh 42 | APOBEC3A confirm 61 | UDG ctr A3A inactive
Cc1ccc2c(c1)S/C(=C/c1ccc[n+](C)c1)N2CCO	APOBEC3A inh 70.0 | APOBEC3A confirm 84.3 | UDG ctr A3A inactive
O=C(Oc1ccc2c(-c3ccccc3)cc(=O)oc2c1)c1cccs1	none
O=C(c1cc(-c2ccco2)nc2ccccc12)N1CCN(Cc2ccccc2)CC1	none
CCN(CC)c1ccc(N)cc1S(=O)(=O)Nc1ccc(OC)cc1	none
C/C(CC(=O)Nc1ccc(Cl)c(Cl)c1)=N\NC(=O)C(=O)N1CCCCC1	APOBEC3A inh 62 | APOBEC3A confirm 16 | UDG ctr A3A inactive
CCCCOc1ccc(NC(=O)CCSc2nccn2C)cc1	APOBEC3A inh 42 | APOBEC3A confirm inactive
COc1cccc2c1C(=O)c1c(O)c3c(c(O)c1C2=O)C[C@](O)(C(C)=O)C[C@H]3O[C@@H]1C[C@@H](N)[C@@H](O)[C@@H](C)O1	APOBEC3A inh 50 | APOBEC3A confirm 42
O=S(=O)(CC(CN1CCCCC1)N1CCCCC1)c1ccc2ccccc2c1 (stereo not drawn)	none (no result: APOBEC3G inh, APOBEC3A inh)
CCN(CC)CCC(c1ccc(N(C)C)cc1)c1c(OC)cc(OC)c2ccc(=O)oc12 (stereo not drawn)	none
CCN1CCN(S(=O)(=O)c2ccc(Cl)c(C(=O)Nc3ccccc3N3CCOCC3)c2)CC1	APOBEC3A inh 52.6 | APOBEC3A confirm 57.3 | UDG ctr A3A inactive
O=C(NCc1ccccc1CN1CCCCC1)c1ccccc1N1CCCC1=O	APOBEC3A inh 56.9 | APOBEC3A confirm 60.5 | UDG ctr A3A inactive
CCC(C)NC(=O)CSc1ccc(S(=O)(=O)N(C)C2CCCCC2)cn1 (stereo not drawn)	APOBEC3A inh 41.8 | APOBEC3A confirm inactive | UDG ctr A3A inactive
Nn1c(SCC(=O)Nc2ccc3c(c2)OCCO3)nnc1C(F)(F)F	APOBEC3A inh 61 | APOBEC3A confirm inactive
COc1ccc(C(=O)NC2CCN(CC(=O)N3CCCCC3)CC2)cc1	APOBEC3A inh 41 (no result: TAG inh) | APOBEC3A confirm inactive
CSc1cccc(NC(=O)C2CC(=O)N(Cc3ccccc3)C2)c1 (stereo not drawn)	APOBEC3A inh 52 | APOBEC3A confirm inactive
Cc1nnc(NC(=O)C2CCN(S(=O)(=O)c3cc([N+](=O)[O-])ccc3Cl)CC2)o1	none
COc1ccc(C(CC(=O)N2CCCCC2)c2c(OC)cc(OC)c3c(-c4ccccc4)cc(=O)oc23)cc1 (stereo not drawn)	APOBEC3A inh 72 | APOBEC3A confirm 73 | UDG ctr A3A inactive
Cc1ccsc1C(=O)OCc1cc(=O)n2ccsc2n1	none
CCn1c(SCC(=O)NC2=NCCS2)nnc1C(C)NC(=O)c1ccccc1Br (stereo not drawn)	none (no result: TAG inh)
COC(=O)\C(C(C)=O)=C(/C=C/C=C/N(C)C)N(C)C	APOBEC3A inh 47 | APOBEC3A confirm 35
COc1ccc(N2CCN(C(=O)Cc3ccc(S(=O)(=O)N4CCOCC4)s3)CC2)cc1	APOBEC3A inh 49 | APOBEC3A confirm inactive
CN(C)C(=O)c1ccc(Nc2nc(-c3cccs3)nc3ccccc23)cc1	APOBEC3A inh 43 (no result: TAG inh) | APOBEC3A confirm inactive | UDG ctr A3A inactive
COc1ccc(C(=O)Nc2cc3c4c(c2)C(C)C(=O)N4CCC3)cc1OC (stereo not drawn)	none
COC(=O)[C@H](C)N(Cc1ccc(Cl)c(Cl)c1)S(=O)(=O)CCNC1CCCC1	none
O=C(CSc1ccc2nnc(-c3cccnc3)n2n1)Nc1ccccc1F	none (no result: APOBEC3G inh, APOBEC3A inh)
Cc1cc(C)n2nc[n+](C)c2n1	APOBEC3A inh 53 | APOBEC3A confirm 39 | UDG ctr A3A inactive
CC(C)CN(C(=O)c1ccco1)C1CCS(=O)(=O)C1 (stereo not drawn)	none
CCCc1n(CC(O)COC2CCCCC2)c2ccccc2[n+]1C (stereo not drawn)	APOBEC3A inh 56 | APOBEC3A confirm 76 | UDG ctr A3A inactive
O=c1cc(CSc2nnc(-c3cccs3)n2Cc2ccccc2)nc2sc3ccccc3n12	APOBEC3A inh 47 | APOBEC3A confirm inactive

Compound activity as filed in PubChem BioAssay.
